Data from the supplement of paper PMC6555819.

Tests used:
Assay in all cases: PBM binding z-score (relative to random genomic background probes); higher = stronger binding; sequences stand for … in GC…GCGATTGACAGCGTAGAATGAAGG
[1] = test system: FXR:RXRa (NR concentration 270 nM, RXRa partner concentration 90 nM)
How it was run: (§1)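 Binding buffer was PBS pH 7.4 with 2% milk, 0.02% Triton X-100, 1 mM DTT, 0.2 mg/mL BSA and 0.4 mg/ml salmon testes DNA. In it, ligand-free nuclear receptor dimers were incubated 1 h on custom Agilent 4×180K protein-binding microarrays carrying double-stranded probes. Antibodies against each partner (one per run) detected binding, and z-scores were calculated against random background probes after regression normalization of scanned fluorescence.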

[2] = test system: LXRa:RXRa (NR concentration 270 nM, RXRa partner concentration 90 nM)
How it was run: as §1

[3] = test system: LXRa homodimer (NR concentration 270 nM)
How it was run: as §1

[4] = test system: LXRb:RXRa (NR concentration 270 nM, RXRa partner concentration 90 nM)
How it was run: as §1

[5] = test system: LXRb homodimer (NR concentration 270 nM)
How it was run: as §1

[6] = test system: PPARa:RXRa (NR concentration 270 nM, RXRa partner concentration 90 nM)
How it was run: as §1

[7] = test system: PPARg:RXRa (NR concentration 180 nM, RXRa partner concentration 90 nM)
How it was run: as §1

[8] = test system: PPARg:RXRa 270nM:90nM, anti-RXR (NR concentration 270 nM, RXRa partner concentration 90 nM)
How it was run: as §1

[9] = test system: PPARg:RXRa 30nM:10nM, anti-RXR (NR concentration 30 nM, RXRa partner concentration 10 nM)
How it was run: as §1

[10] = test system: PPARg:RXRa 90nM:30nM, anti-RXR (NR concentration 90 nM, RXRa partner concentration 30 nM)
How it was run: as §1

Row | Sequence | PBM binding z-score [1] | PBM binding z-score [2] | PBM binding z-score [3] | PBM binding z-score [4] | PBM binding z-score [5] | PBM binding z-score [6] | PBM binding z-score [7] | PBM binding z-score [8] | PBM binding z-score [9] | PBM binding z-score [10]
1 | TCTCGTAGATCAAAGGTTAAGAAAGCCGAAGCCT | 1.56 | 1.85 | -0.119 | 1.9 | -0.471 | 3.46 | 4.19 | 5.74 | 4.84 | 6
2 | CCTGCTAGGACATGGTCAGCTAATCTACAGTATG | -0.435 | -0.686 | -0.63 | -0.793 | -0.639 | -1.84 | 0.246 | -0.764 | -0.445 | -0.928
3 | AATACAGGTTCATCGTAGGCCAGAGTACGCACAG | 3.44 | 4.91 | 1.85 | 2.3 | 0.451 | 3.19 | 1.67 | 1.31 | 0.478 | 0.764
4 | GCTGCTAGGTCAGGTTGGTCAGGTAACGGGTACG | 1.37 | 0.789 | -0.109 | 0.63 | 0.124 | 1.5 | 0.626 | 0.972 | -0.553 | 0.573
5 | CCTATTTGGTCAGGAGGTCACACACCGGATATGA | 3.94 | 3.62 | 2.35 | 3.64 | 1.25 | 4.34 | 3.42 | 4.03 | 1.66 | 3.23
6 | TGAATGAGGTTAATGATCAGGGAACGTGGCGTCG | 1.4 | 1.33 | -0.115 | 0.692 | 0.285 | 2.39 | 1.58 | 1.84 | 0.601 | 1.17
7 | CGAACTAGGTCTAGGACAGTGAATCTCCGCACGC | -0.409 | -0.606 | -0.429 | -1.12 | -0.723 | -0.176 | 0.461 | -0.367 | -0.539 | -0.377
8 | CCTTTCGGGTCACTGACAGGTTATAGCATTTGGA | 5.71 | 4.35 | 0.279 | 3.33 | 0.0515 | 5.09 | 3.95 | 4.25 | 1.43 | 3.06
9 | AATACAGGGTCACCAGGCCAGAGTAGGTACGAAT | 7.09 | 5.86 | 0.943 | 4.55 | 0.722 | 6.07 | 8.01 | 6.75 | 3.76 | 5.35
10 | TCTAGTTGGTAAAAGGTCACACACTCGAAATGCG | 5.62 | 5.67 | 4.26 | 5.25 | 1.91 | 5.95 | 8.69 | 8.46 | 8.09 | 9.72
11 | CAAACTAGGTAAAGGTCAAAGTCGGTTTGTGCCA | 6.46 | 6.21 | 5.75 | 5.55 | 2.15 | 6.23 | 7.83 | 7.43 | 6.03 | 7.54
12 | AGTCAAAGTTCACTAGGTAAGGTAAGATTCAGCT | 5.15 | 4.75 | 3.2 | 3 | 1.19 | 4.4 | 6.73 | 5.99 | 3.11 | 5.44
13 | AGTCAAAGTGCAGGACGAGGTAACGTAAAGCACG | -0.105 | -0.155 | -0.419 | -0.641 | -0.89 | 0.169 | 1.06 | 1.03 | 0.301 | 0.389
14 | CAGCTTAGGTCAGGGCCAGTATAGGAGGAACGTT | 2.21 | 1.3 | -0.0157 | 0.814 | -0.56 | 2.17 | 0.606 | 0.732 | -0.0225 | 0.447
15 | GCAGACGGGTGAAACGCAGGTAACTCAGGGTGGC | -0.349 | -0.337 | -0.751 | -0.502 | -1.12 | 0.266 | 0.241 | -0.502 | -0.732 | -0.536
16 | ATATGTAGGTTATCGGGTCATTCTGTTTGCGCAT | 3.44 | 3.6 | 2.23 | 3.26 | 1.27 | 4.93 | 6.86 | 6.16 | 3.52 | 5.94
17 | CTTATTAGTTGACCATAAGGGCAACCGAAGCTCG | 0.831 | 0.356 | 0.185 | 0.373 | 0.837 | 0.629 | 0.439 | 0.266 | 0.208 | 0.259
18 | ATATGTAGGTTAGCTGGGGTTATTCAGACTAGGC | 1.74 | 3.29 | 0.848 | 2.56 | 1.44 | 3.94 | 4.22 | 3.82 | 1.45 | 2.9
19 | TCATATAGGTAAACAAGTGAAAGTCCGTAAGTTA | 1.87 | 1.33 | 0.256 | 1.17 | 0.297 | 1.58 | 1.4 | 2.55 | 4.08 | 2.98
20 | TCTTGTAGATCACCAGGTTAAGAAAGCTGGCCAA | 0.657 | 0.602 | -0.148 | 0.696 | 0.00375 | 1.47 | 0.304 | 2.21 | 3.04 | 2.67
21 | GCTTACTGGTCAAAGGTTATAGCATGAATAGAAT | 2.63 | 2.93 | 0.195 | 2.9 | -0.146 | 4.95 | 8.22 | 7.6 | 6.04 | 7.95
22 | AGTCAAAGTTCAGGACGAGGGAACGTAAAGCACG | 3.73 | 3.68 | 0.988 | 1.57 | 0.379 | 3.05 | 4.52 | 4.88 | 1.99 | 3.87
23 | CCTAGTTGGTCAAGGTCACACACGCTATAGGTAC | 4.71 | 4.18 | 2.66 | 3.92 | 1.23 | 4.33 | 3.35 | 3.96 | 1.66 | 3.2
24 | CCAACTGGGCCATCAGGTCATTGATATCAACGTT | 1.54 | 0.836 | 0.987 | 1.56 | -0.441 | 2.73 | 2.9 | 3.63 | 1.38 | 3.04
25 | ACTAGCAGGGCAAGTTTGGGTCACTCAAACAAAG | 1.11 | 0.854 | -0.346 | 1.07 | -0.746 | 1.85 | 0.29 | 0.531 | -0.392 | 0.0112
